Test results from PubChem BioAssay (EPA / NIEHS).
Results filed as inconclusive are left out. The source made the active and inactive calls. The calls were made as follows, unless noted: active = hit-call score of the fitted dose curve at least 0.9, where 1 is the maximum; inactive = score below 0.9.

Experiments:
[1] = ACEA_ER_80hr: ACEA Biosciences xCELLigence Real-Time Cell Analysis on Estrogen Receptor Agonism for Proliferation (AID 2282667; active = hit-call score of the fitted dose curve at least 0.9, where 1 is the maximum); details: T47D proliferation, impedance (xCELLigence), 80 h
In short: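 T-47D cells monitored by electrical impedance (xCELLigence) with compound present throughout; 80 h timepoint, positive-direction fitting versus DMSO. Eight-point 1:4 dilutions from 100 uM final, duplicate plates.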

[2] = ATG_CRE_CIS: Attagene CIS-FACTORIAL HepG2 Assay for human cAMP Responsive Element (CRE) binding protein 3 (AID 2282926); details: HepG2 CRE cis-reporter, Attagene multiplexed mRNA; actives raise or lower the signal
In short: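 Induced reporter mRNA from a CRE cis element, measured in HepG2 among many multiplexed units at 24 h. Detection used RT-PCR plus capillary electrophoresis of fluorescent fragments; DMSO served as negative control.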

[3] = molecular target: CCAAT/enhancer-binding protein beta (Homo sapiens) (UniProt P17676); experiment: ATG_C_EBP_CIS: Attagene CIS-FACTORIAL HepG2 Assay for human CCAAT/Enhancer Binding Protein (C/EBP) beta (AID 2282927); details: HepG2 Attagene cis-factorial transcription factor reporter; actives raise or lower the signal
Sequence of CCAAT/enhancer-binding protein beta (Homo sapiens) (P17676 whole entry, looked up): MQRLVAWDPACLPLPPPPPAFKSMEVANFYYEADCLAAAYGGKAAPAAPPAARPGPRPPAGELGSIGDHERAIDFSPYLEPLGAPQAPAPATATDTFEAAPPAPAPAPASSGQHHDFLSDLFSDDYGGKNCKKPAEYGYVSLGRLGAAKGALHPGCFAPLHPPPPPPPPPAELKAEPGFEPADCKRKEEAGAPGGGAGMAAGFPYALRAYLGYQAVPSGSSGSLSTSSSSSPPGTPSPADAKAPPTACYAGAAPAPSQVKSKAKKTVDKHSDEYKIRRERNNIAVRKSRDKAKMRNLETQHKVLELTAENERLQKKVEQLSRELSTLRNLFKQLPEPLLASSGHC
In short: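 RT-PCR/capillary electrophoresis fluorescence of reporter mRNA, 24 h post-dose, in HepG2 cells carrying transfected cis-promoter reporter units. Bidirectional curve fitting against DMSO baseline captures gain or loss of signal.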

[4] = ATG_CMV_CIS: Attagene CIS-FACTORIAL HepG2 Assay for human CMV (Internal Marker) (AID 2282928); details: HepG2 CMV promoter reporter, transcription factor profiling; actives raise or lower the signal;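 also: endpoint acts as a background internal control marker rather than a target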
In short: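 Readout: fluorescent reporter cDNA fragments separated by capillary electrophoresis after RT-PCR and HpaI cut. Cells: HepG2 carrying transfected cis-promoter reporter constructs, dosed 24 h. Endpoint serves as background internal-marker control, fit bidirectionally versus DMSO.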

[5] = ATG_DR4_LXR_CIS: Attagene CIS-FACTORIAL HepG2 Assay for human Liver X Receptor (LXR), DR4 submotif (AID 2282929); details: HepG2 Attagene DR4 cis-reporter, mRNA transcription; actives raise or lower the signal
In short: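 DR4 cis-reporter in HepG2, 24 h exposure. Detection: RT-PCR, 6-FAM labelling, CE fragment analysis. Endpoint fitted bidirectionally, DMSO = baseline.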

[6] = molecular target: Aryl hydrocarbon receptor (Homo sapiens) (UniProt P35869); experiment: ATG_Ahr_CIS: Attagene CIS-FACTORIAL HepG2 Assay for human Aryl Hydrocarbon Receptor (Ahr) (AID 2282930); details: HepG2 AhR cis-factorial reporter transcription; actives raise or lower the signal
Sequence of Aryl hydrocarbon receptor (Homo sapiens) (P35869 whole entry, looked up): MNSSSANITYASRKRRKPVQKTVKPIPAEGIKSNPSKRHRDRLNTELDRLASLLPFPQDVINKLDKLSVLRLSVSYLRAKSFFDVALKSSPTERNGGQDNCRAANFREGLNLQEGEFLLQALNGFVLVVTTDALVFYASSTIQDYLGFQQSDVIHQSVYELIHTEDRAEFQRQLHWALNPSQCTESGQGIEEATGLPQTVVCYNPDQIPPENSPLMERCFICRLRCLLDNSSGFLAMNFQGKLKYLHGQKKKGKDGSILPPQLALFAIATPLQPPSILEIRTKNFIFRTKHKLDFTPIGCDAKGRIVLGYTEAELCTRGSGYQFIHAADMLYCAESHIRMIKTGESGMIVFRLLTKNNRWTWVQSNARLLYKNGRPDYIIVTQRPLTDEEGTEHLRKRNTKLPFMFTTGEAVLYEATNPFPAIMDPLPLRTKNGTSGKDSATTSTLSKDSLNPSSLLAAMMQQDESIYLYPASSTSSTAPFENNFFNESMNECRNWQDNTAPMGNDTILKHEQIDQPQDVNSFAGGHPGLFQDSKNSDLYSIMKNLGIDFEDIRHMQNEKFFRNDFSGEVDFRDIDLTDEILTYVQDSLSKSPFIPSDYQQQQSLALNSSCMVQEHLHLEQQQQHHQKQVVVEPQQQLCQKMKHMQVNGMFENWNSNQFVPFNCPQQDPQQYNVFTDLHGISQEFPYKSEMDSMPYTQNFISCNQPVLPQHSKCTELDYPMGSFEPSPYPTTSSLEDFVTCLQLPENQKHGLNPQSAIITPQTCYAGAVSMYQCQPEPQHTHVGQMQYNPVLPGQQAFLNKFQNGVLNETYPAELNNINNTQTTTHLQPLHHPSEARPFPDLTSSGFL
In short: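 HepG2 cells transiently transfected with cis-element-driven multiplexed reporter transcription units; endogenous transcription factor activity measured as reporter mRNA 24 h after dosing. RT-PCR, 6-FAM labelling, HpaI digestion, capillary electrophoresis; bidirectional fitting versus DMSO baseline.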

[7] = ATG_AP_1_CIS: Attagene CIS-FACTORIAL HepG2 Assay for human Activator Protein 1 (AP-1) (AID 2282931); details: HepG2 Attagene cis-factorial AP-1 reporter mRNA; actives raise or lower the signal
In short: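 Cis-regulated reporter units transiently expressed in HepG2 report endogenous transcription-factor activity. Signal: reporter mRNA at 24 h, via RT-PCR and fluorescent capillary electrophoresis. Endpoint derived by bidirectional fitting, DMSO as negative control.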

[8] = ATG_AP_2_CIS: Attagene CIS-FACTORIAL HepG2 Assay for human Activator Protein 2 (AP-2) (AID 2282932); details: HepG2 AP-2 cis-reporter, Attagene transcription factor profiling; actives raise or lower the signal
In short: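 Cells (HepG2) transfected with promoter-driven reporter constructs, treated 24 h. Total RNA reverse-transcribed, reporter cDNA PCR-amplified, FAM-labelled by primer extension, digested, resolved by capillary electrophoresis. Activity fitted both directions versus DMSO.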

[9] = ATG_BRE_CIS: Attagene CIS-FACTORIAL HepG2 Assay for human Bone Morphogenetic Protein (BMP) Response Element (BRE) (AID 2282933); details: HepG2 BMP response element reporter, Attagene transcription factor profiling; actives raise or lower the signal
In short: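 Gain- or loss-of-signal was derived by bidirectional fitting against DMSO controls. The signal came from reporter mRNA, measured by RT-PCR and capillary electrophoresis, in HepG2 cells transiently carrying multiple reporter units and dosed for 24 h.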

[10] = molecular target: Retinoic acid receptor alpha (Homo sapiens) (UniProt P10276); experiment: ATG_DR5_RAR_CIS: Attagene CIS-FACTORIAL HepG2 Assay for human Retinoic Acid Receptor Alpha (RARE), DR5 submotif (AID 2282934); details: HepG2 Attagene cis-factorial RARE DR5 reporter, mRNA; actives raise or lower the signal
Sequence of Retinoic acid receptor alpha (Homo sapiens) (P10276 whole entry, looked up): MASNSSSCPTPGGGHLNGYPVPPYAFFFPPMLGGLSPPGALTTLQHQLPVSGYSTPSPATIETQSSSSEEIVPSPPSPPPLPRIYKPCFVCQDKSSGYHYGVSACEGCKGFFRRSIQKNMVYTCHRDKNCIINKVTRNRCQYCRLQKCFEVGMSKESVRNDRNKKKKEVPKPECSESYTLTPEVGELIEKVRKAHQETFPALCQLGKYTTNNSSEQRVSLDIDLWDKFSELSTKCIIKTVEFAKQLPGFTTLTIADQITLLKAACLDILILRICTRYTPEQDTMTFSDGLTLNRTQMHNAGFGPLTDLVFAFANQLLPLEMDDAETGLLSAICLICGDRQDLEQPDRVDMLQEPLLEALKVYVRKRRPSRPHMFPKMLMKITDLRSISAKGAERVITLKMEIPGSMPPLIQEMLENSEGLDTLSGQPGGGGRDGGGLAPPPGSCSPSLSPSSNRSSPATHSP
In short: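 HepG2 cells transiently transfected with multiplexed reporter units under cis (DR5 RARE) promoters, so endogenous transcription factor activity is measured. After 24 h compound exposure, reporter mRNA is quantified by RT-PCR with fluorescent labelling and capillary electrophoresis; bidirectional fitting versus DMSO.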

[11] = molecular target: Transcription factor E2F1 (Homo sapiens) (UniProt Q01094); experiment: ATG_E2F_CIS: Attagene CIS-FACTORIAL HepG2 Assay for human E2F Transcription Factor 1 (AID 2282935); details: HepG2 Attagene cis-reporter, E2F reporter RNA transcripts; actives raise or lower the signal
Sequence of Transcription factor E2F1 (Homo sapiens) (Q01094 whole entry, looked up): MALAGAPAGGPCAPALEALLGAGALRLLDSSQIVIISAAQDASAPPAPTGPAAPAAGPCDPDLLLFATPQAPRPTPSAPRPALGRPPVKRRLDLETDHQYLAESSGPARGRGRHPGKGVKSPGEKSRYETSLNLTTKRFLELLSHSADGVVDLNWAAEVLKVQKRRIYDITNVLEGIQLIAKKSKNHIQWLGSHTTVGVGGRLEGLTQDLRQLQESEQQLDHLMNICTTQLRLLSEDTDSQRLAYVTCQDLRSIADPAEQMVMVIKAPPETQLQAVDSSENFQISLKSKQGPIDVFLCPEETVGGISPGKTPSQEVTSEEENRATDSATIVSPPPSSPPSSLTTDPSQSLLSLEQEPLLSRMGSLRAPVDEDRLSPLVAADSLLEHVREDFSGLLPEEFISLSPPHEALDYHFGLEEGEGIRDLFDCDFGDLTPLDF
In short: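 First, HepG2 cells were transfected with reporter transcription units. Next, they were dosed for 24 h. Then RNA was isolated, converted to cDNA, PCR-amplified, FAM-labeled, HpaI-digested and analyzed by capillary electrophoresis.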

[12] = ATG_M_61_CIS: Attagene CIS-FACTORIAL HepG2 Assay for M61 Transcription Factor (Internal Marker) (AID 2282937); details: HepG2 Attagene CIS-FACTORIAL M61 internal marker reporter; actives raise or lower the signal
In short: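 Background-control endpoint: HepG2 cells with cis-regulated reporter constructs, 24 h exposure, reporter mRNA detected via fluorescent primer extension and capillary electrophoresis; values from bidirectional fitting with DMSO baseline.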

[13] = ATG_EGR_CIS: Attagene CIS-FACTORIAL HepG2 Assay for human Early Growth Response 1 (EGR1) (AID 2282938); details: HepG2 Attagene CIS-FACTORIAL EGR reporter mRNA; actives raise or lower the signal
In short: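 Endpoint derived by bidirectional fitting versus DMSO vehicle. Method: cis-promoter reporter units transfected into HepG2, 24 h dosing, RNA isolation, RT-PCR with 6-FAM primer extension and HpaI digestion, then capillary electrophoresis fluorescence detection.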

[14] = ATG_M_19_CIS: Attagene CIS-FACTORIAL HepG2 Assay for M19 Transcription Factor (Internal Marker) (AID 2282939); details: HepG2 Attagene CIS-FACTORIAL M19 internal marker reporter; actives raise or lower the signal
In short: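 Following a 24 h exposure, RNA from transfected HepG2 cells was reverse-transcribed, PCR-amplified with reporter-specific primers, end-labelled with 6-FAM and HpaI-digested before capillary separation. Values represent gain or loss versus DMSO.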

[15] = ATG_Ets_CIS: Attagene CIS-FACTORIAL HepG2 Assay for human Erythroblast Transformation Specific (ETS) (AID 2282941); details: HepG2 ETS cis-reporter transcription, actives raise or lower the signal
In short: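 RT-PCR/capillary electrophoresis fluorescence read-out of reporter mRNA; HepG2 transient multi-reporter transfection; 24 h compound exposure; gain or loss of signal fitted bidirectionally relative to DMSO.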

[16] = molecular target: Hepatocyte nuclear factor 3-beta (Homo sapiens) (UniProt Q9Y261); experiment: ATG_FoxA2_CIS: Attagene CIS-FACTORIAL HepG2 Assay for human Forkhead box A2 (FOXA2) (AID 2282942); details: HepG2 cis-reporter transcription factor activity, 24 h; actives raise or lower the signal
Sequence of Hepatocyte nuclear factor 3-beta (Homo sapiens) (Q9Y261 whole entry, looked up): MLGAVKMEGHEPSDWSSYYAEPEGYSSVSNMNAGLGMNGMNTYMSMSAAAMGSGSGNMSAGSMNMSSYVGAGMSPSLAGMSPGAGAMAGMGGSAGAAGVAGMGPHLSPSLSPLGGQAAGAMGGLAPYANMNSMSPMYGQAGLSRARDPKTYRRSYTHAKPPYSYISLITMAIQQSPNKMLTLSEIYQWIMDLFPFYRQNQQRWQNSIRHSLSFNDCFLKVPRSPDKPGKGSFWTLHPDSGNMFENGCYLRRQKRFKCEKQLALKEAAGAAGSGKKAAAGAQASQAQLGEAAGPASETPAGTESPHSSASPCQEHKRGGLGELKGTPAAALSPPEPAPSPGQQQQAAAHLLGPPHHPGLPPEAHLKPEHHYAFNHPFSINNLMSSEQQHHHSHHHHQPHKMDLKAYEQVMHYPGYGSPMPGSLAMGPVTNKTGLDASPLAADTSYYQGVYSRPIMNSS
In short: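 Measured: reporter mRNA induction or loss in HepG2 transiently carrying multiple cis-regulated reporter units, 24 h after dosing. Quantified by RT-PCR plus capillary electrophoresis, normalised to DMSO.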

[17] = ATG_FoxO_CIS: Attagene CIS-FACTORIAL HepG2 Assay for human Forkhead box O (FoxO) (AID 2282943); details: HepG2 Attagene cis-reporter, FoxO element, mRNA; actives raise or lower the signal
In short: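 HepG2 cells transiently transfected with cis-promoter-driven multiple reporter transcription units; 24 h after chemical dosing, reporter mRNA quantified by RT-PCR, fluorescent primer extension, HpaI digestion and capillary electrophoresis. Bidirectional fitting versus DMSO baseline.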

[18] = ATG_GATA_CIS: Attagene CIS-FACTORIAL HepG2 Assay for human GATA Binding Protein (AID 2282944); details: HepG2 GATA cis-element reporter, Attagene multiplex mRNA; actives raise or lower the signal
In short: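 DMSO serves as negative control and baseline for bidirectional fitting of reporter mRNA changes. HepG2 cells bearing transiently transfected cis-promoter reporters were exposed 24 h; transcripts detected via RT-PCR and capillary electrophoresis.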

[19] = ATG_E_Box_CIS: Attagene CIS-FACTORIAL HepG2 Assay for human Enhancer Box (E-box) (AID 2282936); details: HepG2 E-box cis-reporter transcription, actives raise or lower the signal
In short: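 Endogenous transcription factor activity was sensed in human HepG2 liver cells through transfected cis-promoter reporter units. After 24 h of dosing, total RNA was reverse-transcribed and reporter cDNA resolved by capillary electrophoresis.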

[20] = ATG_ERE_CIS: Attagene CIS-FACTORIAL HepG2 Assay for Estrogen Response Element (ERE) (AID 2282940); details: HepG2 ERE cis-reporter, Attagene RNA transcript; actives raise or lower the signal
In short: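 HepG2, transient cis-reporter units, 24 h exposure. RNA isolated, oligo(dT) RT, reporter-specific PCR, FAM extension, HpaI cut, CE detection. Gain/loss-of-signal vs DMSO.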

Measured: AC50

CCN=c1cc2oc3cc(NCC)c(C)cc3c(-c3ccccc3C(=O)OCC)c-2cc1C
active: [1] 0.0353 µM | [2] 11.1 µM | [5] 4.45 µM | [7] 2.75 µM | [8] 11.1 µM | [13] 11.1 µM
not listed: [19] | [20]
inactive: all other assays above

CC(C)OC(=O)COc1ccc(Cl)cc1Cl
not listed: [6]
inactive: all other assays above

CC(=O)C=O
not listed: [19]
inactive: all other assays above

CCCCC(CC)COC(=O)c1ccc(N(C)C)cc1 (stereo not given)
active: [4] 53.9 µM | [5] 64.7 µM | [7] 61.7 µM | [9] 46.7 µM | [20] 9.36 µM
not listed: [6]
inactive: all other assays above

CO[Si](CCCOCC1CO1)(OC)OC (stereo not given)
not listed: [16] | [20]
inactive: all other assays above

NS(=O)(=O)C(F)(F)C(F)(F)C(F)(F)C(F)(F)C(F)(F)C(F)(F)F
active: [20] 41.4 µM
not listed: [16] | [19]
inactive: all other assays above

Cc1ccc([N+](=O)[O-])c(C)c1
active: [1] 22.4 µM
not listed: [20]
inactive: all other assays above
